Source: PubChem BioAssay AID485273 (Sanford-Burnham Center for Chemical Genomics, 2010)
Several values for one entry are separate records, joined by “and”; a condition that tells them apart may be missing. Identical values can stand only once. Out of some 330,000 compounds screened, about 1,500 (0.45%) were called active. This is one part of a sample in which actives are shown more often than they occur. Rule as the data show it: active = inhibition above about 45% (passing the limit was not always enough); inconclusive = no clear call, values can overlap the other calls.

The compounds below were run against Ubiquitin-conjugating enzyme E2 N (Homo sapiens) (UniProt P61088) (assay: blockers of UBC13 ubiquitin chain synthesis – biochemical, TR-FRET, uHTS, primary screen (AID 485273)). Settings: UBC13 polyubiquitin chain formation, at 20 µM, stronger effect = higher value.
Ubiquitin-conjugating enzyme E2 N (Homo sapiens), sequence (P61088 whole entry, looked up): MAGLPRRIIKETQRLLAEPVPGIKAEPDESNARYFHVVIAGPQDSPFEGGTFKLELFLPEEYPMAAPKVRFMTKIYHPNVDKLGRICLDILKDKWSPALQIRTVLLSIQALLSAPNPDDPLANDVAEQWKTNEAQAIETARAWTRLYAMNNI

inhibition, inactive:
N[C@@H](Cc1ccccc1)C(=O)N1CCC(C(=O)NCC(=O)Nc2ccc(F)cc2)CC1 -7.5%, CCN(CC)S(=O)(=O)c1ccc(NC(=O)c2cccnc2Cl)c(NC(=O)c2cccnc2Cl)c1 -5.6%, O=C1OC(OC(=O)c2ccccc2Br)C(N2CCOCC2)=C1Cl (centres undefined) 15.6%, COc1ccc(C)cc1S(=O)(=O)N(CC(=O)Nc1cccc([N+](=O)[O-])c1)c1ccc(C)cc1 -5.5%, Cc1ccc(N(C(=O)Cc2cccs2)C(C(=O)NCC2CCCO2)c2ccncc2)cc1 (centres undefined) -4.7%, CCN(CC(=O)NCc1cccs1)C(=O)c1ccccc1F -3.4%, Cc1cc(C)c(S(=O)(=O)c2ccccc2)c(OC(=O)c2c(F)cccc2Cl)n1 2.7%, O=[N+]([O-])c1cccc(S(=O)(=O)NCc2ccccn2)c1 -12.9%, O=C(CN1CCSCC1)N/N=C/c1ccc(Cl)cc1 -14.1%, C#CCOCCOCCOCCNc1nc(N2CCN(C(=O)[C@H](C(C)C)n3cc(CCO)nn3)CC2)nc(N2CCN(C(=O)[C@H]([C@@H](C)CC)n3cc(CCCN=C(N)N)nn3)CC2)n1 19.7%, Cc1cccc(C(=O)OC(C)CN2CCN(C)CC2)c1 (centres undefined) 9.9%, CCn1c(CNC(=O)c2cc(OC)c(OC)c(OC)c2)cc2cc(C)ccc21 5.6%, COc1cccc(CN(C)CC(O)COC(c2ccccc2)c2ccccc2C)c1 (centres undefined) 19.2%, CCOc1ccc(C(C(=O)NC2CCCC2)N(C(=O)c2snc(C(N)=O)c2N)C2CCCC2)cc1 (centres undefined) 5.2%, COc1cccc(NC(=O)CN(C)C(=O)c2cc(C3CC3)nn2-c2ccccc2)c1 -2.2%, O=C1c2cccc3cccc(c23)C(=O)N1CCCCCc1n[nH]c(=S)o1 -1.2%, COc1ccc(S(=O)(=O)N2CCN(CC(=O)NCC3(N4CCOCC4)CCCCC3)CC2)cc1 -8.4%, CC(C)(C)NC(=O)C(c1ccc(Cl)cc1)N(CCO)C(=O)c1snc(C(N)=O)c1N (centres undefined) 5.2%, Cc1ccccc1CN1C(=O)c2ccccc2Sc2ccc(C(=O)NCCCN3CCOCC3)cc21 15.4%, CCN1C(=NCC(C)C)N[C@@H](CCc2ccccc2)[C@H](C(=O)NCC(C)C)[C@H]1C 15.8%, O=C1CCNCCN1[C@H](CO)Cc1ccccc1 -4.8%, O=C(CN1CCN(c2ccc(O)cc2)CC1)NC1CCCc2ccccc21 (centres undefined) 7.1%, CC(C)(C)c1nnc(N/N=C/c2ccc(O)cc2)n(N)c1=O -10.3%, O=C(Nc1ccc(S(=O)(=O)Nc2nccs2)cc1)c1cc(-c2ccncc2)nc2ccccc12 -11.2%, COc1ccc(-c2sc3ccc(OC)cc3c2C#Cc2ccccn2)cc1 29.9%, COc1ccc(C(CNC(=O)c2ccc(NS(=O)(=O)c3ccc(F)c(C)c3)cc2)N(C)C)cc1 (centres undefined) 40.3%, CCC1=Nc2cc(C(=O)NCCN3CCCC3)ccc2Sc2ccc(C)cc21 17.6%, COc1ccc2sc(-c3ccc(S(C)(=O)=O)cc3)c(-c3ccc(C(N)=O)cc3)c2c1 38.5%, CCCn1c(SCC(=O)Nc2cccc(C(=O)OCC)c2)nnc1-c1ccoc1C 11.9%, Cc1ccc2nc(Nc3ccccc3O)nc(-c3ccccc3)c2c1 0.7%, COc1cc(/C=N/NC(=O)CNC(=O)c2ccncc2)ccc1OC(C)=O -6.5%, C=CCN1C(=O)C(Cc2ccc(OCC)cc2)SC1=Nc1ccc(C(=O)O)cc1 (centres undefined) 7.8%, CN(C)c1nc(N)nc(Cn2nnc(-c3ccc(C(F)(F)F)cc3)n2)n1 4%, COc1ccc2sc(N(CCCN(C)C)C(=O)c3ccc(S(=O)(=O)N(C)C4CCCCC4)cc3)nc2c1 15.5%, CCOC(=O)c1nnn(-c2nonc2OC)c1-c1ccccc1 1%, COC(=O)c1ccccc1NC(=O)C1CCN(C(=O)N2CCOc3ccccc32)CC1 6.2%, O=C(O)CCn1c(SCc2cc(=O)n3ccccc3n2)nc2ccsc2c1=O -6.3%, O=C(NNC(=O)c1cc(-c2ccccc2Cl)nc2ccccc12)c1csc(N2CCOCC2)n1 1.5%, COc1ccccc1-c1sc2ccccc2c1-c1ccc(Br)nc1 21.7%, Oc1ccccc1-c1cc(-c2ccc(Cl)cc2)n[nH]1 14.2%, C#CCOCCOCCOCCNc1nc(N2CCN(C(=O)[C@H](CCC(=O)O)n3cc(CN)nn3)CC2)nc(N2CCN(C(=O)[C@H](CCC(=O)O)n3cc(CN)nn3)CC2)n1 2.2%, COc1cc(NC(=O)c2ccc(CNc3c(N4CCCC4)c(=O)c3=O)cc2)cc(OC)c1OC -3.8%, CC1(C)CC(=O)C(C2=NC(C)(C)Cc3ccccc32)=C(O)C1 -11%, COc1ccc(C(CNC(=O)c2cccc(S(=O)(=O)Nc3ccccc3Cl)c2)N2CCOCC2)cc1 (centres undefined) 2.8%, O=C(O)CC1(CC(=O)Nc2cccc(C(F)(F)F)c2)CCCC1 -1.1%, COc1ccc(S(=O)(=O)NNC(=O)Nc2ccc(C)cc2)c(OC)c1 -8.1%, Cc1cccc(Cn2cnc3c(N)c(C)c(C)cc32)c1 3.8%, COc1ccccc1-c1sc2ccccc2c1C#CC1(O)CCCCC1 -2.3%, FC(F)Oc1ccccc1C1CC(c2ccc(Br)s2)Nc2ncnn21 (centres undefined) -2.2%, Cc1cc(C)c(SCCc2ccncc2)c(C)c1 5.6%, COc1ccc(CNS(=O)(=O)c2ccc(NC(=O)N3CCCCC3)cc2)cc1 -9.2%, O=C(c1ccccc1)N1CCC(CC2CC(c3ccc(Cl)cc3)=NO2)(C(=O)NCC2CCCCC2)CC1 (centres undefined) 4.7%, C#CCOCCOCCOCCNc1nc(N2CCN(C(=O)[C@H](CCCN=C(N)N)n3cc(C(N)[C@@H](C)CC)nn3)CC2)nc(N2CCN(C(=O)[C@H](CO)n3cc([C@@H](N)C(C)C)nn3)CC2)n1 (some centres undefined) 33.1%, CNC(=O)c1sc(Nc2ccc(OCc3ccccc3)cc2)nc1C 6.9%, CC(C)(C)c1cc2cccnc2n1Cc1cccc(F)c1 11.4%, Cn1c(SCC(=O)c2ccccc2)ncc(C(=O)Nc2ccc(F)cc2)c1=O 36.4%, CN(C)[C@@H]1C(=O)C(C(N)=O)=C(O)[C@@]2(O)C(=O)C3=C(O)c4c(O)ccc(Cl)c4[C@@H](O)[C@H]3C[C@@H]12 6.5%, O=C(Cn1c[n+](CC(=O)c2ccc([N+](=O)[O-])cc2)cn1)c1ccc([N+](=O)[O-])cc1 -18.4% and -8%, CCOCCCNS(=O)(=O)Cc1ccccc1 -13.7%, COc1cccc(OC)c1C(=O)Nc1ccc2c(c1)n(C)c(=O)n2C 1.6%, Cc1ccccc1C(=O)O -9%, Cc1cc(C)n(CC(O)COc2ccc(C(C)(C)C)cc2)n1 (centres undefined) -14.2%

inhibition, active:
CC1(C)Cc2ccccc2-c2[nH]c(=S)[nH]c(=O)c21 62.2%, CC(C)n1cnc2c(Nc3cccc(Cl)c3)nc(N(CCO)CCCO)nc21 64.8%, Cc1c(CN2CCC(CO)(CCOc3ccccc3)CC2)[nH]c2ccc(Cl)cc12 72.1%, CCN(CC)CCNC(=O)c1ccc(NC(=O)c2cc(-c3ccncc3)nc3ccccc23)cc1 89.7%, CC1CN(C(=O)CCC(=O)NCCCN2CCC(Cc3ccccc3)CC2)c2cc(Cl)ccc2O1 (centres undefined) 64.4%, C#CCOCCOCCOCCNc1nc(N2CCN(C(=O)C([C@@H](C)O)n3cc([C@@H](N)CCCCN)nn3)CC2)nc(N2CCN(C(=O)[C@H](CCCCN)n3cc(CN)nn3)CC2)n1 (some centres undefined) 107%, C#CCOCCOCCOCCNc1nc(N2CCN(C(=O)C(Cc3ccc(O)cc3)n3cc(C(N)CC(C)C)nn3)CC2)nc(N2CCN(C(=O)C(Cc3ccc(O)cc3)n3cc(C(N)C(C)CC)nn3)CC2)n1 (centres undefined) 45.5%, O=C(CCCCCN1C(=O)c2cccc3cccc(c23)C1=O)NCc1ccco1 57.4%, NC(N)=N/N=C/c1ccc(OCc2ccc(Cl)cc2Cl)cc1 108%, COc1ccc2sc(-c3ccc(S(C)(=O)=O)cc3)c(C#Cc3cncn3C)c2c1 47.1%, Cc1cccc(-n2cnc(C(=O)NNC(=S)Nc3ccccc3)c2)n1 84.4%, OC(CNCC1CCCO1)Cn1c2ccc(Br)cc2c2cc(Br)ccc21 (centres undefined) 57.5%, Cc1ccc(N(C(=O)c2snc(C(N)=O)c2N)C(C(=O)NCC2CCCO2)c2c[nH]c3ccccc23)cc1 (centres undefined) 75%, CCOc1ccc2nc(N(CCCN(C)C)C(=O)c3ccc(C(=O)c4ccccc4)cc3)sc2c1 87.8%, COC(=O)c1cc(-c2cccs2)nc2ccccc12 45.2%, COc1ccccc1NC(=O)CSc1nnc(-c2ccoc2C)n1CCc1ccccc1 94.2%, CCOC(=O)[C@@H]1[C@H]2COc3cc(OC)ccc3[C@H]2N2C(=O)N(c3ccc(F)cc3)C(=O)[C@]12C 53.6%
